Results taken from PubChem BioAssay AID488969 (Vanderbilt High Throughput Screening Facility, 2010).
In all, about 110,000 compounds were measured (“z-score”: median about -0.1, highest 2% from about 2 on). Many of the other results were omitted from the sample, so the highest values are more common in it than they were. The source made the active and inactive calls.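 How the source made its calls: active means z-score in the third read window above 3 or below -3; inactive means the rest.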

Each compound was assayed against Metabotropic glutamate receptor 8 (Rattus norvegicus) (UniProt P70579) (assay: mGluR8 Gi/Go-coupled signaling modulation – cell-based, rat, thallium flux, HTS, primary screen (AID 488969)). Settings: HEK293 rat mGluR8, GIRK (G protein-gated inwardly rectifying potassium channel) thallium flux, FluoZin2; at 10 µM; stronger effect = higher value; submaximal glutamate (EC20) added with thallium.
Chain of Metabotropic glutamate receptor 8 (Rattus norvegicus) (P70579 whole entry, looked up): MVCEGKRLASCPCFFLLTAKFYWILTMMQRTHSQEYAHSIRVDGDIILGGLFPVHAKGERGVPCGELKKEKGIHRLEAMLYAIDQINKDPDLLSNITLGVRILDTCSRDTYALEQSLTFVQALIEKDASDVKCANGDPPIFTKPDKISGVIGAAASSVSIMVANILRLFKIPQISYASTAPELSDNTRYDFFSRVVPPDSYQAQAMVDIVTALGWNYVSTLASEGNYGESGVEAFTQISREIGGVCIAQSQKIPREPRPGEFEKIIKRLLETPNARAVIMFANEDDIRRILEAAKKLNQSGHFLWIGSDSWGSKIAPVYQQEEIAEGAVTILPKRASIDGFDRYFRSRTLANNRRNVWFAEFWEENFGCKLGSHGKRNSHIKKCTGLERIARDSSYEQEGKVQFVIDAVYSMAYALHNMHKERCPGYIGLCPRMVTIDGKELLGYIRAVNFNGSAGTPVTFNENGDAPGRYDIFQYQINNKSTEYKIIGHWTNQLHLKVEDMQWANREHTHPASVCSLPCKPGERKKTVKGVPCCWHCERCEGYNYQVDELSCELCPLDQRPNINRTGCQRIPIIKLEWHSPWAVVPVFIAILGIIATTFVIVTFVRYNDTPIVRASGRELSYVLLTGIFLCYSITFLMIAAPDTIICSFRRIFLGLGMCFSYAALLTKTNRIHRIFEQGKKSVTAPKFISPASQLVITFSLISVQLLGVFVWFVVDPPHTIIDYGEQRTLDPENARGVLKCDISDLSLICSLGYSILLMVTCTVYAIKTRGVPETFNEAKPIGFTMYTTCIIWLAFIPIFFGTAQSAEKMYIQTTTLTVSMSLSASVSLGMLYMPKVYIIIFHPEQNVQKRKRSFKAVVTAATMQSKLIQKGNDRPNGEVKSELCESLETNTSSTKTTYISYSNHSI

| Compound | z-score |
| --- | --- |
| O=C(CN1CCNCC1)Nc1ccc(Oc2ccccc2)cc1 | 2.35 |
| CCc1ccc(-c2nc(NC(=S)NC(=O)c3cccs3)sc2C)cc1 | 0.595 |
| CC(=O)Nc1ccc(N2CCCCC2)c(C(=O)Nc2cccc(C)c2)c1 | -0.0504 |
| Cc1ccc2c(c1)nc(NCCO)n2C | -0.14 |
| Cc1nc2c(-c3ccccc3)c(C)nn2c(C)c1CCC(=O)O | 0.235 |
| O=C(CO/N=C/c1ccccc1O)N1CCc2ccccc21 | -0.0476 |
| COCCN=c1scc(-c2cc(OC)ccc2OC)n1/N=C/c1c[nH]c2ccccc12 | -0.343 |
| C1CCCC(N2CCNCC2)CC1 | 0.33 |
| Fc1ccc2nc(Nc3nc4c(F)cccc4s3)sc2c1 | 4.98 (active) |
| O=C(NNS(=O)(=O)c1ccccc1)c1ccncc1 | -0.151 |
| Cc1ccccc1-c1n[nH]c(=S)o1 | 0.676 |
| Cc1nc(C)c(C(=O)Nc2ccc(Oc3ccccc3)cc2)o1 | 6.45 (active) |
| S=c1sc(SCCOc2ccccc2)nn1-c1ccccc1 | -0.317 |
| C[N+]1(CC2COC3(CCCCC3)O2)CCCC1 (centres undefined) | -0.214 |
| Cn1c(-c2ccccc2O)cc2ccccc21 | 0.085 |
| Cc1ccc(OCC(=O)Nc2sc3c(c2C#N)CCC3)cc1C | -0.0369 |
| c1ccc2c(N3CCCCC3)nc(N3CCCC3)nc2c1 | 0.2 |
| C=CCn1c(N)c(C(=O)Nc2ccccc2OC)sc1=S | 0.333 |
| Cc1ccsc1/C=N/n1c(COc2ccccc2)n[nH]c1=S | 0.533 |
| Fc1cccc(/C=N/NC(=S)Nc2ccccc2Cl)c1 | 11.2 (active) |
| Cc1ccc(S(=O)(=O)c2c(C)cc(C)nc2Cl)cc1 | -0.0793 |
| CC(C)CNS(=O)(=O)c1ccc(OCC(=O)Nc2ccc3c(c2)OCO3)c(Cl)c1 | -0.19 |
| O=C(NC(=S)Nc1ccccc1N1CCOCC1)c1cccs1 | 4.28 (active) |
| Cc1csc(NC(=O)CSc2nnc(-c3cc(C)on3)o2)n1 | 0.301 |
| Cc1ccccc1-c1nc(CN2CCCC(C(=O)NCCCN3CCOCC3)C2)c(C)o1 (centres undefined) | -0.359 |

| Compound | z-score |
| --- | --- |
| N=c1c2c(ncn1CCN1CCOCC1)Oc1ccc3ccccc3c1C2c1ccccc1 (centres undefined) | 4.03 (active) |
| c1ccc(-c2ccc(-c3cnc4n3CCCCC4)cc2)cc1 | 0.704 |
| CCn1c2ccccc2c2cc(/C=N/n3cn[nH]c3=S)ccc21 | 11.5 (active) |
| Cc1ccc(S(=O)(=O)Nc2cc(C(=O)NCCN3CCCC3)ccc2N2CCCCC2)cc1 | 1.81 |
| CNC(=S)N/N=C/c1c(C)nn(-c2cccc(Cl)c2)c1Cl | -0.134 |
| N#Cc1ccc(-n2c(-c3ccccc3)nnc2-c2ccccc2)cc1C#N | 0.19 |
| CC(=O)c1ccc(OC(=O)C2CC(=O)N(c3cccc(C)c3)C2)cc1 (centres undefined) | -1.58 |
| Cc1ccc(NC(=O)CCn2cccc2)cc1Cl | -0.079 |
| COc1ccc(CCCc2nnc(SCC(=O)Nc3nc(C)cs3)n2C)cc1 | 0.338 |
| O=C(COc1ccc(Cl)cc1Cl)NC(=S)N1CCCc2ccccc21 | 13.2 (active) |
| CC(C)CCn1c(SCC#N)nc2c(sc3ccccc32)c1=O | 5.93 (active) |
| C=CCSc1[nH]c(=O)cc(C)c1C(N)=O | 0.533 |
| COc1ccccc1/C=C/C(=O)NCC(=O)N/N=C/c1cccnc1 | 0.376 |
| CC(C)n1c(=O)[nH]c2ccccc21 | 1.11 |
| COc1cc(OC)cc(-c2cc3nc(C)c(CCC(=O)O)c(=O)n3[nH]2)c1 | 0.713 |
| O=C(NCc1ccc2c(c1)OCO2)c1cc2ccccc2o1 | -0.522 |
| Cc1cccc(C(=O)CC(=O)c2cc(Cl)ccc2O)c1 | 4.14 (active) |
| CCCN1CCC(NC(=S)Nc2ccc(C(=O)OCC)cc2)CC1 | -0.26 |
| Cc1cc([N+](=O)[O-])cc(C)c1OCC(=O)N/N=C/c1ccc(OC(=O)c2ccccc2)cc1 | -0.0495 |
| Cc1c(NC(=O)c2cc(-n3cnnc3)ccc2Cl)cccc1-c1nc2ccccc2o1 | -0.115 |
| C#CCOC(=O)C(NC(=O)c1ccccc1)=C1CCCCC1 | -0.603 |
| CCCCn1nnc(NC(=O)c2ccc(-c3cccc(Cl)c3)o2)n1 | -0.581 |
| NC(=O)N/N=C\c1cc(Br)ccc1O | -0.265 |
| COC(=O)c1ccc(-n2c(C)cc(C(=O)CSc3ccc(NC(C)=O)cc3)c2C)cc1 | 3.5 (active) |
| O=[N+]([O-])c1ccc(/C=N/NC(=S)Nc2ccccc2C(F)(F)F)o1 | 1.06 |

| Compound | z-score |
| --- | --- |
| N=c1c2c(-c3ccccc3)c(-c3ccccc3)n(Cc3ccco3)c2ncn1CCO | 0.759 |
| CC1CC(C)(C)CC2(C1)NC(=O)N(CC(=O)NCC(c1ccco1)N1CCCCC1)C2=O (centres undefined) | 0.771 |
| CCCCc1ccc(-c2nc(N)n[nH]2)cc1 | 2.99 |
| Cc1ccc(CN2CCNC(=O)C2CC(=O)O)cc1 (centres undefined) | -0.134 |
| COc1cc(NC(=O)c2cccnc2Sc2ccc(Cl)cc2)cc(OC)c1OC | -0.134 |
| Cc1nc2ccc(S(=O)(=O)NCC(=O)N3CCCCC3)cc2s1 | -0.09 |
| CC1CCN(c2ccccc2NC(=S)NC(=O)c2ccc(-c3cccc([N+](=O)[O-])c3)o2)CC1 | 0.191 |
| COCCNS(=O)(=O)c1ccc(-c2ccc(C)cc2)cc1 | -0.0903 |
| CC(CN1CCN(C)CC1)OC(=O)c1ccc(Cl)cc1Cl (centres undefined) | 0.335 |
| O=C(NCc1cccs1)Nc1cccc(Cl)c1 | 0.43 |
| O=C(NNc1ncc(C(F)(F)F)cc1Cl)c1c(Cl)cccc1Cl | 0.951 |
| O=C(CSc1cccc2cccnc12)NCc1ccco1 | -0.028 |
| Cn1c(C(=O)NCCN2CCCCCC2)cc2c(=O)n(C)c3ccccc3c21 | 1.86 |
| CC1=C(C(=O)OCc2ccccc2)C(c2cccnc2)n2nnnc2N1 (centres undefined) | 0.152 |
| CN(CC(=O)Nc1ccc(F)c(F)c1F)C(=O)/C=C/c1ccc(Cl)cc1 | -0.265 |
| COc1ccc2nc(NC(=O)CN3CCN(C)CC3)sc2c1 | 0.194 |
| COCc1nnc(NC(=O)c2cccs2)s1 | -0.0696 |
| C=CCn1c(-c2ccc(OC)cc2)csc1=Nc1c(C)n(C)n(-c2ccccc2)c1=O | -0.422 |
| O=C1CN(C(=O)CSc2nc3cc(Cl)ccc3c(=O)n2Cc2ccccc2)c2ccccc2N1 | 7.11 (active) |
| Cc1ccccc1/C=c1\s/c(=C\C(=O)C(C)(C)C)[nH]c1=O | 5.84 (active) |
| O=C(NCC(c1cccnc1)N1CCN(c2ccccc2F)CC1)c1cccc(Cl)c1 (centres undefined) | 0.459 |
| CCOC(=O)CSc1cc(CS(=O)c2ccc(Cl)cc2)nc(-c2ccccc2)n1 (centres undefined) | 0.0352 |
| CCn1c2ccccc2c2cc(NC(=O)CC(C)=O)ccc21 | -0.32 |
| O=C(COC(=O)CCC1CCCC1)Nc1ccccc1Sc1ccccc1 | -0.2 |
